The results in this text go back to PubChem BioAssay (NCI).

Test systems include NCI-H23 lung; NCI-H226 lung; HOP-62 NSCLC; NCI-H460 lung; HOP-92 NSCLC; NCI-H522 lung; A549/ATCC NSCLC; 786-0 renal; COLO 205 colon.
Holding throughout (assay): NCI-60 one-dose screen, 48 h (100 = growth as untreated, 0 = no growth, -100 = all killed)
What all share (conditions): 10 µM unless noted

This is part of a sample that, as a whole, favours compounds with a hit. Of some 83,000 tested, about 20% had one in any assay.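 Results are percent growth after 48 hours of single-concentration exposure. 100 means growth as in untreated cells, lower positive values show inhibition; negative values down to -100 show cell death.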 A number with no mark means an inactive call. Active and inactive are the calls of the source. The calls were made as follows: active = growth percent below 10; inactive = the rest.

As to `O=C(Nc1ccc(Oc2ccc(NC(=O)Nc3ccccc3Cl)cc2)cc1)Nc1ccccc1Cl`, the growth in the assay on NCI-H23 lung is 41.8%; with NCI-H226 lung it was 61.9%; in the assay with HOP-62 NSCLC it was 81%; with NCI-H460 lung, 30.2%; in the assay on HOP-92 NSCLC, 38%; with NCI-H522 lung, -10.4% (active). The growth was -3.15% (active) in the assay on A549/ATCC NSCLC, 78.7% with 786-0 renal and 49% in the assay on COLO 205 colon.

For the molecule `FC(F)(F)c1ccc(/C=N/Nc2nnc3n2N=C(c2ccc(Cl)cc2)CS3)cc1`, the growth with NCI-H23 lung was 64.8%; in the assay on NCI-H226 lung it was 20.7%; with HOP-62 NSCLC, 16.4%; with NCI-H460 lung, 43.9%; with HOP-92 NSCLC it was 3.52% (active); in the assay with NCI-H522 lung, 58.1%. Also, the growth in the assay with A549/ATCC NSCLC is 51.7%; with 786-0 renal, 27.6%; in the assay on COLO 205 colon, 89.3%.

Take `Fc1cnccc1-c1nc2ccc3[nH]ncc3c2c2c1CCCC2`: the growth with NCI-H23 lung is 31.9%; in the assay on NCI-H226 lung it was 30%; in the assay with HOP-62 NSCLC, 21%; in the assay on NCI-H460 lung, 25.8%; with HOP-92 NSCLC it was 40.7%; in the assay on NCI-H522 lung, 18.8%. The results for the growth in the assay on A549/ATCC NSCLC, with 786-0 renal and in the assay with COLO 205 colon were 14.6%, 28.1% and 17.6%, respectively.

For the molecule `Cc1[nH]n(C(=O)c2ccncc2)c(=O)c1N=Nc1ccc(O)c(C(=O)O)c1`, the growth in the assay on NCI-H23 lung was 106%; in the assay on NCI-H226 lung, 86.3%; in the assay with HOP-62 NSCLC it was -3.17% (active); in the assay with NCI-H460 lung, 114%; in the assay with HOP-92 NSCLC, 62.7%; with NCI-H522 lung, 104%. For the same molecule, the growth is 21.9% in the assay on A549/ATCC NSCLC and 113% with COLO 205 colon.

Turning to `C#CC[C@@H]1C[C@]2(C)[C@H]3CC[C@@H]4[C@H]5C(C(=C)C)CC[C@]5(C(=O)NCCCCN)CC[C@@]4(C)[C@]3(C)CC[C@H]2C(C)(C)[C@H]1OC(C)=O` (some centres not stated), the growth in the assay on NCI-H23 lung was 11.7%; in the assay on NCI-H226 lung, 96.1%; in the assay on HOP-62 NSCLC, 105%; in the assay on NCI-H460 lung it was -56.5% (active); with HOP-92 NSCLC, 42.2%; in the assay with NCI-H522 lung it was -64.4% (active). The growth was -54.1% (active) with A549/ATCC NSCLC, -87.5% (active) in the assay on 786-0 renal and -71.6% (active) in the assay on COLO 205 colon.

Turning to `Cc1ccc(N=CNN=C(N)N)cc1`, the growth in the assay with NCI-H23 lung was 106%; in the assay with NCI-H226 lung, 92%; with HOP-62 NSCLC it was 102%; with NCI-H460 lung, 120%; in the assay with HOP-92 NSCLC it was 109%; in the assay on NCI-H522 lung it was 95.4%. Further, the figures for the growth in the assay with A549/ATCC NSCLC, with 786-0 renal and with COLO 205 colon were 100%, 115% and 113%, respectively.

Consider `COc1cccc(NC(=O)[C@H](C(C)C)n2c(=O)[nH]c3ccccc3c2=O)c1`, for which the growth in the assay on NCI-H23 lung was 99.8%; with NCI-H226 lung, 92.4%; in the assay on HOP-62 NSCLC it was 102%; in the assay on NCI-H460 lung it was 103%; in the assay with HOP-92 NSCLC, 110%; in the assay on NCI-H522 lung, 99.1%. For the same molecule, the growth is 97.9% in the assay with A549/ATCC NSCLC, 105% in the assay on 786-0 renal and 108% in the assay on COLO 205 colon.

Regarding `COc1cc2c(cc1I)-c1c(cc(OC)c(OC)c1OC)CC[C@@H]2NC(C)=O`, the growth was 4.9% (active) with NCI-H23 lung; 33.6% in the assay on NCI-H226 lung; 14.7% with HOP-62 NSCLC; 1.44% (active) in the assay with NCI-H460 lung; 43.7% in the assay with HOP-92 NSCLC; -22.3% (active) in the assay with NCI-H522 lung. Further, the growth is 28.3% with A549/ATCC NSCLC, 16.4% with 786-0 renal and -52.8% (active) in the assay on COLO 205 colon.

As to `CCCCn1cnc(-c2cc(-c3ccccc3)cc(C(F)(F)F)c2)n1`, the growth in the assay on NCI-H23 lung was 98.1%; with NCI-H226 lung, 95.6%; in the assay on HOP-62 NSCLC, 99.1%; in the assay with NCI-H460 lung it was 99%; in the assay on HOP-92 NSCLC, 76%; in the assay on NCI-H522 lung, 93.8%. In addition, the results for the growth with A549/ATCC NSCLC, in the assay with 786-0 renal and in the assay on COLO 205 colon were 97.8%, 103% and 104%, respectively.

`FC1(F)CCN(Cc2c[nH]c3cc(Cl)ccc23)C[C@H]1CCc1ccccc1`: the growth with NCI-H23 lung is 67.7%; in the assay on NCI-H226 lung, 43.5%; in the assay on HOP-62 NSCLC it was 46.1%; in the assay on NCI-H460 lung, 42.8%; with HOP-92 NSCLC it was 37.3%; with NCI-H522 lung it was 67.6%. Also, the growth in the assay on A549/ATCC NSCLC was 43%; in the assay on 786-0 renal it was 66.9%; in the assay on COLO 205 colon, 69.5%.

On to `CC1=C(C(=O)Nc2ccc(F)cc2)C(c2ccc(C)cc2)C2=C(CC(C)(C)CC2=O)N1` (configuration not stated), for which the growth in the assay on NCI-H23 lung is 93.4%; in the assay on NCI-H226 lung it was 89.8%; in the assay with HOP-62 NSCLC, 91.5%; in the assay with NCI-H460 lung, 90.8%; with NCI-H522 lung, 91.2%; with A549/ATCC NSCLC, 92.4%. Further, the growth with 786-0 renal was 97.2%.

Turning to `CC(C)c1ccc(Cn2ccc3c4c(N)nc(NC5CC5)nc4ccc32)cc1`, the growth in the assay with NCI-H23 lung was -71.3% (active); in the assay on NCI-H226 lung, -73.3% (active); with HOP-62 NSCLC, -74.8% (active); in the assay with NCI-H460 lung, -84.2% (active); in the assay on HOP-92 NSCLC, -88.2% (active); in the assay with NCI-H522 lung it was -81.8% (active). Moreover, the growth is -80.9% (active) in the assay with A549/ATCC NSCLC, -91.6% (active) with 786-0 renal and -78% (active) with COLO 205 colon.

Regarding `COc1cccc2nc(Nc3cccc(NC(=O)c4ccc(N5CCN(C)CC5)c(C(F)(F)F)c4)c3)ccc12`, the growth in the assay on NCI-H23 lung was 62.6%; with NCI-H226 lung, 43.2%; in the assay on HOP-62 NSCLC, 18.2%; in the assay with NCI-H460 lung, -9.94% (active); in the assay on HOP-92 NSCLC, 13%; in the assay on NCI-H522 lung, -14.2% (active). The growth is 25.3% in the assay on A549/ATCC NSCLC, -57.8% (active) with 786-0 renal and -59.2% (active) in the assay on COLO 205 colon.

As to `C/C(=N\OC(=O)Nc1cccc(Cl)c1)c1ccccc1`, the growth is 106% in the assay on NCI-H23 lung; 92.1% in the assay on NCI-H226 lung; 95.8% with HOP-62 NSCLC; 105% with NCI-H460 lung; 132% in the assay on HOP-92 NSCLC; 91.9% with NCI-H522 lung. The growth in the assay with A549/ATCC NSCLC is 89.2%; in the assay with 786-0 renal it was 99.4%; in the assay with COLO 205 colon, 117%.

`COc1ccc(/C(=C\c2cc(OC)c(OC)c(OC)c2)C(=O)N2CCNCC2)cc1`: the growth was 102% in the assay on NCI-H23 lung; 94% in the assay on NCI-H226 lung; 97.4% in the assay with HOP-62 NSCLC; 105% in the assay on NCI-H460 lung; 94% in the assay on HOP-92 NSCLC; 79.1% with NCI-H522 lung. Also, the growth in the assay with A549/ATCC NSCLC is 90.4%; in the assay with 786-0 renal, 103%; in the assay with COLO 205 colon, 113%.
